Laboratory results as given in PubChem BioAssay (Tox21).
Records with an inconclusive call do not appear. Unmarked numbers belong to inactive results. Activity calls are given as the source filed them. The call rests on the fitted dose curve; in most records, active means well fitted curve in the direction sought with a large enough effect in the repeat runs; inconclusive means weak or mixed curves; inactive means no such curve, though single readings can be large; an effect the other way counts as inactive or inconclusive.

biological target: Nuclear receptor subfamily 1 group I member 3 (Homo sapiens) (UniProt Q14994); test: qHTS assay to identify small molecule antagonists of the constitutive androstane receptor (CAR) signaling pathway (AID 1224838); details: HepG2-CYP2B6-hCAR luciferase, CITCO-stimulated, 24 h; series mostly up to 92.4 µM; activity, negative = inhibition: at the top concentration; further: nearly all actives have a fitted effect of over 40% in size
Sequence (Q14994 whole entry, looked up): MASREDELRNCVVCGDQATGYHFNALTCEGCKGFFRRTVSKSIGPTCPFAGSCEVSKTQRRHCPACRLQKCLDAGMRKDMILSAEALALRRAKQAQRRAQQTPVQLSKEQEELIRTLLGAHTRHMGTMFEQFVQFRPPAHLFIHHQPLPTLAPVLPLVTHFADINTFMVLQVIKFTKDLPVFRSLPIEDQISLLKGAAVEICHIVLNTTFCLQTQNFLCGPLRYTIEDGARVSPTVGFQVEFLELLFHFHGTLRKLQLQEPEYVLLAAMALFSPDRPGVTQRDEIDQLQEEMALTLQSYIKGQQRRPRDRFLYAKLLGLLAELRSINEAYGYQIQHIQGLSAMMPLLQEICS
How it was run: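 HepG2 cells stably co-transfected with hCAR and a CYP2B6-2.2kb luciferase reporter were seeded 4 h before compound addition at 15 concentrations. Cells were stimulated with 50 nM CITCO (final) for 24 h at 37 C; luciferase luminescence was then read.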
On the % scale 0 is the no-effect control and ±100 the full control effect; potency means the concentration at half of the fitted maximal effect.

SMILES	Potency	activity, negative = inhibition
CCOCn1c(-c2ccc(Cl)cc2)c(C#N)c(Br)c1C(F)(F)F	4.86 µM (active)	
Clc1ccc(CCC(Cn2ccnc2)Sc2c(Cl)cccc2Cl)cc1 (centres undefined)		54.4% [at 42.5 µM]
Nc1ccccc1C(=O)Oc1ccc2ccccc2c1		229%
BrC(Br)Br		39.4%
CC(C)[C@H](C(=O)OC(C#N)c1cccc(Oc2ccccc2)c1)c1ccc(OC(F)F)cc1 (some centres undefined)		-7.04%
CC(C)(C)OO		6.85%
ClC(Cl)=C(c1ccc(Cl)cc1)c1ccc(Cl)cc1	inactive	
CC(=O)Nc1ccc2c(c1)Cc1ccccc1-2		284%
ClC1=C(Cl)C2(Cl)C3C(Cl)C=CC3C1(Cl)C2(Cl)Cl (centres undefined)	inactive	
CC(C)CCCCCOC(=O)c1ccccc1C(=O)OCCCCCC(C)C		21.2%
c1ccc2c(c1)[nH]c1cnccc12		54.6%
O=c1[nH]c2ccccc2n1CCCN1CCC(n2c(=O)[nH]c3cc(Cl)ccc32)CC1		3.2% [at 42.5 µM]
Cc1ccc(OP(=O)(Oc2ccccc2)Oc2ccccc2)cc1		36.8%
Cc1c(Cl)c(=O)oc2cc(OP(=O)(OCCCl)OCCCl)ccc12		38.1% [at 42.5 µM]
FC(F)(F)c1cccc(C2=CCN(CCc3ccc4ccccc4c3)CC2)c1		-10.4% [at 42.5 µM]
CCOC(=O)C1(c2ccccc2)CCN(CCC(C#N)(c2ccccc2)c2ccccc2)CC1		24.6% [at 42.5 µM]
N#CCCSCCC#N		-3.74%
OC(c1ccc(Cl)cc1)(c1ccc(Cl)cc1)C(Cl)(Cl)Cl		83%
NNC(=O)c1ccccc1		103%
C[C@]12CC[C@H]3[C@@H](CCC4=CC(=O)CC[C@@]43C)[C@@H]1CC[C@@H]2O		-0.587%
CCCN(CCC)CCc1c[nH]c2ccccc12		41.7%
CCOC(=O)OC1=C(c2cc(C)ccc2C)C(=O)NC12CCC(OC)CC2 (centres undefined)		-2.06%
Fc1cccc(Cl)c1CCl		19.8%
CCN		-1.4%
CC(C)OS(C)(=O)=O		9.7%
Clc1ccc(-c2ccc(Cl)c(Cl)c2Cl)c(Cl)c1Cl		13.7%
COc1ccc(OC)c(CC(C)N)c1 (centres undefined)		8.58%
O=C(O)COc1nc(Cl)c(Cl)cc1Cl		25.6%

biological target: Nuclear receptor subfamily 1 group I member 3 (Homo sapiens) (UniProt Q14994); test: qHTS assay to identify small molecule agonists of the constitutive androstane receptor (CAR) signaling pathway (AID 1224839); details: HepG2 hCAR CYP2B6-luciferase, agonist mode, 24 h; series mostly up to 92.4 µM; activation: at the top concentration; further: nearly all actives have a fitted effect of over 15% in size;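 on activation: HepG2 cells stably carrying human CAR and a CYP2B6 luciferase reporter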
How it was run: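 Cells were plated and incubated 4 hrs, then dosed with compounds at 15 concentrations. PK11195 was added to 0.75 uM final. After 24 hrs at 37 C, luciferase luminescence was measured.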

SMILES	activation	Potency
CCOCn1c(-c2ccc(Cl)cc2)c(C#N)c(Br)c1C(F)(F)F	-16.8%	
N#CNC#N	1.6%	
C[C@H]1CC[C@@H]2[C@@H](C)[C@H]3[C@H](C[C@H]4[C@@H]5CC=C6CC(O[C@@H]7O[C@H](CO)[C@H](O)[C@H](O[C@@H]8O[C@H](CO)[C@@H](O)[C@H](O)[C@H]8O)[C@H]7O[C@H]7O[C@@H](C)[C@H](O)[C@@H](O)[C@H]7O)CC[C@]6(C)[C@H]5CC[C@]34C)N2C1 (some centres undefined)	-24.2%	
Clc1ccc(CCC(Cn2ccnc2)Sc2c(Cl)cccc2Cl)cc1 (centres undefined)		29.8 µM (active)
O=[N+]([O-])c1c2ccccc2cc2ccccc12		21.4 µM (active)
Nc1ccccc1C(=O)Oc1ccc2ccccc2c1		54.5 µM (active)
BrC(Br)Br	6.03%	
CC(C)[C@H](C(=O)OC(C#N)c1cccc(Oc2ccccc2)c1)c1ccc(OC(F)F)cc1 (some centres undefined)	12.6%	
C[C@@H]1O[C@@H](O[C@H]2C[C@@H](O)[C@]3(CO)[C@H]4[C@H](O)C[C@]5(C)[C@@H](C6=CC(=O)OC6)CC[C@]5(O)[C@@H]4CC[C@]3(O)C2)[C@H](O)[C@H](O)[C@H]1O		inactive
CC(C)(C)OO	2.48%	
O=C1NCN(c2ccccc2)C12CCN(CC1COc3ccccc3O1)CC2 (centres undefined)	-3.69% [at 42.5 µM]	
CC(=O)Nc1ccc2c(c1)Cc1ccccc1-2		31.1 µM (active)
CC(C)CCCCCOC(=O)c1ccccc1C(=O)OCCCCCC(C)C	10.8%	
c1ccc2c(c1)[nH]c1cnccc12	0.492%	
O=c1[nH]c2ccccc2n1CCCN1CCC(n2c(=O)[nH]c3cc(Cl)ccc32)CC1	-0.306% [at 42.5 µM]	
Cc1ccc(OP(=O)(Oc2ccccc2)Oc2ccccc2)cc1		17.5 µM (active)
Cc1c(Cl)c(=O)oc2cc(OP(=O)(OCCCl)OCCCl)ccc12	-0.007% [at 42.5 µM]	
CCCN(CC)CC1COC2(CCC(C(C)(C)C)CC2)O1 (centres undefined)	-4.94%	
FC(F)(F)c1cccc(C2=CCN(CCc3ccc4ccccc4c3)CC2)c1	-1.34% [at 42.5 µM]	
N#CCCSCCC#N	2.47%	
NNC(=O)c1ccccc1		62.8 µM (active)
C[C@]12CC[C@H]3[C@@H](CCC4=CC(=O)CC[C@@]43C)[C@@H]1CC[C@@H]2O	8.81%	
CCCN(CCC)CCc1c[nH]c2ccccc12	-0.0468%	
CCOC(=O)OC1=C(c2cc(C)ccc2C)C(=O)NC12CCC(OC)CC2 (centres undefined)	-1.81%	
CCN	-0.636%	
CC(C)OS(C)(=O)=O	-1.06%	
